Results taken from PubChem BioAssay (NCATS).
Results filed as inconclusive are left out. Activity calls are given as the source filed them. The call rests on the fitted dose curve; in most records, active means well fitted inhibition curve with a large enough effect; inconclusive means small, poorly fitted or top-dose-only effect; inactive means flat fitted curve, though single readings scatter.

The molecules below were run on MCC-26 (assay: qHTS assay to identify novel small-molecules to repurpose for Merkel cell carcinoma treatment (AID 1296009; further: nearly all actives have a fitted effect of over 60% in size)). Conditions: MCC and control cell lines, CellTiter-Glo viability, 72 h; series mostly up to 46 µM; activity change, negative = cytotoxicity: at the top concentration.
Procedure, shortened: (§1)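 Luminescence from CellTiter-Glo, read 10 min after addition at room temperature, reported viability following a 72 hr, 37 degree celsius treatment with NPC or MIPE compounds in titration; values normalized to plate controls.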
On the % scale 0 is the no-effect control and ±100 the full control effect; potency means the concentration at half of the fitted maximal effect.

| SMILES | activity change, negative = cytotoxicity | Potency |
| --- | --- | --- |
| OC(CCN1CCCCC1)(c1ccccc1)c1ccccc1 | -13.3% (inactive) |  |
| Cc1ccccc1C(=O)Nc1ccc(C(=O)N2CCCC(N(C)C)c3ccccc32)cc1 (stereo not drawn) | -3.63% (inactive) |  |
| CN1CCC(=C2c3ccccc3Sc3ccccc32)CC1 | -19.8% (inactive) |  |
| CC1(C)O[C@@H]2C[C@H]3[C@@H]4CCC5=CC(=O)CC[C@]5(C)[C@@]4(F)[C@@H](O)C[C@]3(C)[C@]2(C(=O)CCl)O1 | -2.37% (inactive) |  |
| c1ccc(OCc2ccc(CCCN3CCOCC3)cc2)cc1 | -4.18% (inactive) |  |
| COC1=CC(=O)C[C@@H](C)[C@]12Oc1c(Cl)c(OC)cc(OC)c1C2=O | -9.38% (inactive) |  |
| COc1cccc2c1C(=O)c1c(O)c3c(c(O)c1C2=O)C[C@@](O)(C(C)=O)C[C@@H]3O[C@H]1C[C@H](N)[C@H](O)[C@H](C)O1 |  | 944 nM (active) |
| O=C1[C@H]2CCCC[C@H]2C(=O)N1CCCCN1CCN(c2nsc3ccccc23)CC1 | 1.8% (inactive) |  |
| CCCCCCC[N+](CC)(CC)CCCCc1ccc(Cl)cc1 | -3.55% (inactive) |  |
| CC1(C)O[C@@H]2C[C@H]3[C@@H]4C[C@H](F)C5=CC(=O)C=C[C@]5(C)[C@H]4[C@@H](O)C[C@]3(C)[C@]2(C(=O)CO)O1 | -2.41% (inactive) |  |
| C=C(CC)C(=O)c1ccc(OCC(=O)O)c(Cl)c1Cl | 9.2% (inactive) |  |
| C/C=C(/C(=C/C)c1ccc(O)cc1)c1ccc(O)cc1 | -9.48% (inactive) |  |
| C[C@@H]1C[C@H]2[C@@H]3CCC4=CC(=O)C=C[C@]4(C)[C@@]3(F)[C@@H](O)C[C@]2(C)[C@H]1C(=O)CO | -7.33% (inactive) |  |
| c1ccc(CNCCNCc2ccccc2)cc1 | -5.74% (inactive) |  |
| CCCCCC=CCC=CCCCCCCCC(=O)OCC | 6.37% (inactive) |  |
| COc1ccc(CN2CCN(C(c3ccc(F)cc3)c3ccc(F)cc3)CC2)c(OC)c1OC | 2.22% (inactive) |  |
| CN(C)CC/C=C1\c2ccccc2Sc2ccc(Cl)cc21 | -15% (inactive) |  |
| CCN(CCCc1ccccc1)CCCc1ccccc1 | 3.54% (inactive) |  |

Each molecule was assayed on MKL-1 in the same assay as above. Conditions: MCC and control cell lines, CellTiter-Glo viability, 72 h; series mostly up to 46 µM; activity change, negative = cytotoxicity: at the top concentration.
Procedure, shortened: as §1

| SMILES | Potency | activity change, negative = cytotoxicity |
| --- | --- | --- |
| C[n+]1c2cc(N)ccc2cc2ccc(N)cc21 (tested in a mixture with another compound) | 2990 nM (active) |  |
| CC(=O)c1ccc2c(c1)N(CCCN1CCC(CCO)CC1)c1ccccc1S2 |  | -12% (inactive) |
| C[C@H]1C[C@H]2[C@@H]3CCC4=CC(=O)C=C[C@]4(C)[C@@]3(Cl)[C@@H](O)C[C@]2(C)[C@@]1(O)C(=O)CO |  | 11.2% (inactive) |
| CCCCOc1ccc(OCCCN2CCOCC2)cc1 |  | 5.75% (inactive) |
| CC(=O)[C@H]1CC[C@H]2[C@@H]3C[C@H](C)C4=CC(=O)CC[C@]4(C)[C@H]3[C@@H](O)C[C@]12C |  | -1.59% (inactive) |
| O=C(OCC(O)CO)c1ccccc1Nc1ccnc2cc(Cl)ccc12 (stereo not drawn) |  | -9.96% (inactive) |
| COc1cc2c(cc1OC)[C@@H]1CC(=O)[C@@H](CC(C)C)CN1CC2 |  | 1.94% (inactive) |
| C=C1C[C@H]2[C@@H]3C=C(C)C4=CC(=O)CC[C@]4(C)[C@H]3CC[C@]2(C)[C@@]1(OC(C)=O)C(C)=O |  | -18.1% (inactive) |
| CN(C)CCCOc1nn(Cc2ccccc2)c2ccccc12 |  | -10.9% (inactive) |
| CC(=O)Oc1ccc(C(c2ccc(OC(C)=O)cc2)c2ccccn2)cc1 |  | -16.1% (inactive) |
| CN(C/C=C/c1ccccc1)Cc1cccc2ccccc12 |  | 0.283% (inactive) |
| OC(CCN1CCCCC1)(c1ccccc1)c1ccccc1 |  | -8.74% (inactive) |
| Cc1ccccc1C(=O)Nc1ccc(C(=O)N2CCCC(N(C)C)c3ccccc32)cc1 (stereo not drawn) |  | -9.67% (inactive) |
| CC1(C)O[C@@H]2C[C@H]3[C@@H]4CCC5=CC(=O)CC[C@]5(C)[C@@]4(F)[C@@H](O)C[C@]3(C)[C@]2(C(=O)CCl)O1 |  | 16.2% (inactive) |
| c1ccc(OCc2ccc(CCCN3CCOCC3)cc2)cc1 |  | -13.8% (inactive) |
| COc1cccc2c1C(=O)c1c(O)c3c(c(O)c1C2=O)C[C@@](O)(C(C)=O)C[C@@H]3O[C@H]1C[C@H](N)[C@H](O)[C@H](C)O1 | 23.7 nM (active) |  |
| CCCCCCCCCCCCCCCC[N+](C)(C)CC | 119 nM (active) |  |
| O=C1[C@H]2CCCC[C@H]2C(=O)N1CCCCN1CCN(c2nsc3ccccc23)CC1 |  | -14.1% (inactive) |
| CCCCCCC[N+](CC)(CC)CCCCc1ccc(Cl)cc1 | 596 nM (active) |  |
| CC1(C)O[C@@H]2C[C@H]3[C@@H]4C[C@H](F)C5=CC(=O)C=C[C@]5(C)[C@H]4[C@@H](O)C[C@]3(C)[C@]2(C(=O)CO)O1 |  | -3.81% (inactive) |
| C=C(CC)C(=O)c1ccc(OCC(=O)O)c(Cl)c1Cl | 8410 nM (active) |  |
| C/C=C(/C(=C/C)c1ccc(O)cc1)c1ccc(O)cc1 |  | -23.3% (inactive) |
| C[C@@H]1C[C@H]2[C@@H]3CCC4=CC(=O)C=C[C@]4(C)[C@@]3(F)[C@@H](O)C[C@]2(C)[C@H]1C(=O)CO |  | -2.92% (inactive) |
| c1ccc(CNCCNCc2ccccc2)cc1 |  | -1.72% (inactive) |
| CCN(CCCc1ccccc1)CCCc1ccccc1 |  | 7.28% (inactive) |
